Compound activity deposited in PubChem by National Center for Advancing Translational Sciences (NCATS).
The list is not random: actives were taken first. Their share in the collection is about 9.9%.
Tau fibril FP – blocks human tau fibril formation measured by polarization. Potency, µM (top dose mostly 57.7 µM), for inactives: at the highest dose activity, negative = inhibition, hits mostly inhibitors. 280,000 compounds, 0.39% hits. K18 P301L tau heparin fibrillization, Alexa594 FP, 6 h. P10636; active = well fitted curve in the direction sought with a large enough effect; inconclusive = small, poorly fitted or top-dose-only effect, or another doubt; inactive = no such curve, though single readings can be large; an effect the other way counts as inactive or inconclusive; also: nearly all actives have a fitted effect of over 55% in size
Target sequence (P10636 561-689 P618L limits assumed): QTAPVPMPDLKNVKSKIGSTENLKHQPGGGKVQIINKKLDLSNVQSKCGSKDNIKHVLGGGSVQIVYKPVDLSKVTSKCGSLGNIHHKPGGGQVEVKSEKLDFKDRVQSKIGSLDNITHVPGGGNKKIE
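Recombinant K18 P301L […], labeled with Alexa 594 at 0.24 uM over 15 uM unlabeled; heparin inducer 20 uM final; 37 C, 6 hr; FP endpoint.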
ALDH1A1 block – inhibitors of human aldehyde dehydrogenase 1A1; P00352; Purified ALDH1A1, NADH fluorescence, propionaldehyde substrate; Potency, µM (titrated, usually from 75.3 µM), for the others: top-dose activity, negative = inhibition, actives largely listed as inhibitors; 220,000 compounds, 7.3% hits; AID 1030;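 also: plate controls were no enzyme wells and a reference inhibitor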
Target sequence (P00352 whole entry, looked up): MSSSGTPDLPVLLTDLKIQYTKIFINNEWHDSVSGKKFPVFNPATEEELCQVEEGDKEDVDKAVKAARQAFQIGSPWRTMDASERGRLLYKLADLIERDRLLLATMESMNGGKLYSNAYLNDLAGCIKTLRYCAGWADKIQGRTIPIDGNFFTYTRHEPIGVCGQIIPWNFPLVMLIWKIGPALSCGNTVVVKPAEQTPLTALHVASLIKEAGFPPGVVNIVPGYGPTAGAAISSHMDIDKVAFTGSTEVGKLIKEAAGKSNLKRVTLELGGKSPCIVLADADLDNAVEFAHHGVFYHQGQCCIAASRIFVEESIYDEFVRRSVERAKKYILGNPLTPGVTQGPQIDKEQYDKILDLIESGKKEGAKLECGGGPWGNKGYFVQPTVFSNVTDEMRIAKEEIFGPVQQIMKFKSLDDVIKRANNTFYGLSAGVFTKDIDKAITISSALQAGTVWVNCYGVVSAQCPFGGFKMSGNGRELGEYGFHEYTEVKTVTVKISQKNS
Tau fibril ThT – inhibitors of human tau fibril formation, thioflavin T binding; P10636; recombinant tau K18 P301L, heparin-induced fibrillization, ThT fluorescence; Potency, µM (top dose mostly 57.4 µM), for the others: top-dose activity, negative = inhibition, most hits filed as inhibitors; 270,000 compounds, 2.1% hits; AID 1460; active = well fitted curve in the direction sought with a large enough effect; inconclusive = small, poorly fitted or top-dose-only effect, or another doubt; inactive = no such curve, though single readings can be large; an effect the other way counts as inactive or inconclusive; also: nearly all actives have a fitted effect of over 55% in size
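Tau K18 P301L fragment (15 uM unlabeled plus 0.24 uM Alexa 594-labeled) in 100 mM sodium acetate pH 7 with compound, fibrillization induced by 20 uM heparin for 6 hr at 37 C. Thioflavin T (30 uM) added, fluorescence read after 1 hr (ex 450, em 510 nm).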
HPGD inh – blocks human HPGD enzyme activity. P15428. purified HPGD, NADH fluorescence kinetic, PGE2 substrate. Potency, µM, for inactives: at the highest dose activity change, negative = inhibition, hits mostly inhibitors. 150,000 compounds, 4.3% hits. AID 894
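NADH formation kinetics: reaction with 30 uM PGE2 and 1 mM NAD+ (final), 20 nM enzyme, Tris-HCl pH 8 with Tween 20, after 15 min compound preincubation at room temperature. Fluorescence change, last versus first of five reads.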
KDM4E inh – blocks human JMJD2E demethylase activity; B2RXH2; JMJD2E catalytic domain, FDH-coupled NADH fluorescence (FDH is formaldehyde dehydrogenase); Potency, µM (top dose mostly 57.1 µM), inactives show top-dose activity change, negative = inhibition, most hits filed as inhibitors; 230,000 compounds, 1.6% hits; AID 2147;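 also: 0% = wells with enzyme and -100% = buffer wells without enzyme; nearly all actives have a fitted effect of over 50% in size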
Tau fluor cs – counter-screen for tau fibril formation inhibitors; tau K18 P301L Alexa594 fluorescence, heparin fibrillization; Potency, µM (top dose mostly 57.7 µM), for the others: at the highest dose activity change, negative = decrease; 280,000 compounds, 0.93% hits; AID 1463; active = well fitted curve in the direction sought with a large enough effect; inconclusive = small, poorly fitted or top-dose-only effect, or another doubt; inactive = no such curve, though single readings can be large; an effect the other way counts as inactive or inconclusive; also: nearly all actives have a fitted effect of over 55% in size
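Human tau K18 P301L (15 uM unlabeled, 0.24 uM Alexa 594-labeled) in 100 mM sodium acetate pH 7 with 20 uM heparin, 6 hr at 37 C. ThT 30 uM added, 1 hr ambient; Alexa 594 FP and total fluorescence read at 555/632 nm.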
Starred values were filed as active, the others as inactive; [ ] = remark or other dose. Unless noted, calls follow the shape of the dose curve; as a rule, active = well fitted inhibition curve with a large enough effect (not every such curve was filed as active); inconclusive = small, poorly fitted or top-dose-only effect, or another doubt; inactive = no such curve, though single readings can be large or run the other way. Unless noted, % is scaled to controls: 0 for no effect and ±100 for the full control effect; potency is read from the fitted curve at half-maximal effect.

Results for CCn1cc2nc(SCc3ccccc3Cl)n(Cc3ccc(OC)cc3)c(=O)c2n1 ?
Tau fibril FP: 0%; Tau fibril ThT: -11%; Tau fluor cs: -17%

How did O=C(CCN1CCN(c2ccccc2)CC1)N/N=C/c1ccc(O)c(O)c1O do in these assays?
Tau fibril FP: -2%; ALDH1A1 block: 4µM*; Tau fibril ThT: 7%; KDM4E inh: -6%; Tau fluor cs: 2%

How did O=C1C(Cl)=C(NCCCN2CCOCC2)C(=O)N1CCc1ccccc1 do in these assays?
Tau fibril FP: 9%; ALDH1A1 block: 7.9µM*; Tau fibril ThT: -5%; HPGD inh: -21%; KDM4E inh: -1%; Tau fluor cs: 4%

What do the screens show for `O=C(Cc1cccs1)NCc1cccnc1`?
Tau fibril FP: -2%; ALDH1A1 block: 8%; Tau fibril ThT: -11%; HPGD inh: -3%; KDM4E inh: -6%; Tau fluor cs: -5%

How did COc1ccc(C2/C(=C(\O)c3cc(C)ccc3C)C(=O)C(=O)N2CCN(C)C)cc1OC (stereo unspecified) do in these assays?
Tau fibril FP: 4%; ALDH1A1 block: -10%; Tau fibril ThT: -3%; HPGD inh: -10%; KDM4E inh: -5%; Tau fluor cs: 3%

What do the screens show for `CN(C)c1ccc(C2N(c3ccc(Cl)cc3)C(=O)C3CCCN32)cc1` (stereo unspecified)?
Tau fibril FP: 7%; ALDH1A1 block: 0.79µM*; Tau fibril ThT: -2%; HPGD inh: -16%; KDM4E inh: -1%; Tau fluor cs: 1%

How did Cc1cc(/C=C2/NC(=S)NC2=O)c(C)n1-c1cccnc1 do in these assays?
Tau fibril FP: 8%; ALDH1A1 block: -4%; Tau fibril ThT: inconclusive; KDM4E inh: -15%; Tau fluor cs: -7%

What do the screens show for `CC1CCCCN1S(=O)(=O)c1ccc(S(=O)(=O)NCCc2ccncc2)cc1` (stereo unspecified)?
Tau fibril FP: -5%; ALDH1A1 block: inconclusive; Tau fibril ThT: 2%; HPGD inh: 1%; KDM4E inh: 2%; Tau fluor cs: -10%

How did COc1cccc(/C=N/NC(=O)CCc2n[nH]c(=O)[nH]c2=O)c1O do in these assays?
Tau fibril FP: 8%; ALDH1A1 block: 10%; Tau fibril ThT: -12%; HPGD inh: -29%; KDM4E inh: -3%; Tau fluor cs: -3%

Results for Cc1ccc(O)c(NC(=O)c2noc3c2CCCCC3)c1 ?
Tau fibril FP: inconclusive; ALDH1A1 block: inconclusive; Tau fibril ThT: -11%; KDM4E inh: 9%; Tau fluor cs: 25µM*[quencher]

What do the screens show for `Cc1c(C(=O)OC(C)C)sc(NC(=O)C2CCCO2)c1C(=O)OC(C)C` (stereo unspecified)?
Tau fibril FP: 1%; ALDH1A1 block: -12%; Tau fibril ThT: inconclusive; HPGD inh: -8%; KDM4E inh: -3%; Tau fluor cs: -28%

Results for CC(C)CC(NC(=O)c1ccc(C#CC(C)(C)O)s1)C(=O)O (stereo unspecified) ?
Tau fibril FP: 4%; ALDH1A1 block: inconclusive; Tau fibril ThT: -5%; KDM4E inh: -2%; Tau fluor cs: -3%

What do the screens show for `CCN(CC)c1ccc(/C=N/NS(=O)(=O)c2cccc([N+](=O)[O-])c2)cc1`?
Tau fibril FP: inconclusive; ALDH1A1 block: 3.5µM*; Tau fibril ThT: inconclusive; HPGD inh: -24%; KDM4E inh: -5%; Tau fluor cs: inconclusive

What do the screens show for `CC(C)(C)c1nc(S(=O)(=O)c2ccc(Cl)cc2)c(N2CCOCC2)o1`?
Tau fibril FP: inconclusive; ALDH1A1 block: 18µM*; Tau fibril ThT: inconclusive; HPGD inh: -13%; KDM4E inh: inconclusive; Tau fluor cs: -15%

Results for CN(Cc1c(O)ccc2c1oc(=O)c1ccccc12)C1CCCCC1 ?
Tau fibril FP: 4%; ALDH1A1 block: inconclusive; Tau fibril ThT: -9%; HPGD inh: -9%; KDM4E inh: 25µM*; Tau fluor cs: -5%

How did CN(C)CCCNS(=O)(=O)c1ccc(Cl)s1 do in these assays?
Tau fibril FP: 0%; ALDH1A1 block: inconclusive; Tau fibril ThT: 1%; KDM4E inh: 0%; Tau fluor cs: 0%

What do the screens show for `Cc1csc(NC(=O)CCCSc2nc3ccccc3s2)n1`?
Tau fibril FP: -6%; ALDH1A1 block: 10µM*; Tau fibril ThT: inconclusive; HPGD inh: 14µM*; KDM4E inh: -5%; Tau fluor cs: inconclusive

What do the screens show for `COc1cc(NC(=O)Cn2c(-c3ccccc3)cc(C(C)=O)c2C)cc(OC)c1`?
Tau fibril FP: -5%; Tau fibril ThT: -8%; Tau fluor cs: -26%

Results for NC(N)=NC(N)=Nc1ccc(C(=O)O)cc1 ?
ALDH1A1 block: -15%[13.5 µM]; HPGD inh: -8%

What do the screens show for `Cc1ccc2c(c1Br)/C(=N/N1C(=O)c3ccccc3C1=O)C(=O)N2`?
Tau fibril FP: 0%; ALDH1A1 block: 0.75µM*; Tau fibril ThT: inconclusive; HPGD inh: -12%; KDM4E inh: 1%; Tau fluor cs: -17%

What do the screens show for `COc1ccc(C(=O)n2nc(-c3ccco3)nc2NCc2cccs2)cc1OC`?
Tau fibril FP: -17%; Tau fibril ThT: inconclusive; Tau fluor cs: inconclusive

How did CC(C)c1ccc(NC(=O)CSC2=Nc3ccccc3C3=NC(CC(=O)NC4CCCCC4)C(=O)N23)cc1 (stereo unspecified) do in these assays?
Tau fibril FP: -9%; Tau fibril ThT: -4%; Tau fluor cs: -13%

Results for CCn1c(CNC(=O)c2ccc(OC)cc2)nnc1SCC(=O)c1ccccc1 ?
Tau fibril FP: -1%; ALDH1A1 block: 13µM*; Tau fibril ThT: -16%; HPGD inh: -16%; KDM4E inh: inconclusive; Tau fluor cs: -16%

Results for CCOC(=O)c1c(NC(=O)C2CCCO2)sc2c1CCC2 (stereo unspecified) ?
Tau fibril FP: -3%; ALDH1A1 block: 22µM*; Tau fibril ThT: inconclusive; HPGD inh: -19%; KDM4E inh: -28%; Tau fluor cs: -10%

Results for Cc1ccc2nc(SCc3nc(-c4ccc(Cl)cc4)no3)[nH]c2c1 ?
Tau fibril FP: 18µM*; Tau fibril ThT: inconclusive; Tau fluor cs: 10µM*[quencher]
